PubChem BioAssay (Tox21)
Records with an inconclusive call do not appear. The source made the active and inactive calls. Calls come from the whole dose curve; as a rule, active = well fitted curve in the direction sought with a large enough effect in the repeat runs; inconclusive = weak or mixed curves; inactive = no such curve, though single readings can be large; an effect the other way counts as inactive or inconclusive.

Experiment: qHTS RealTime-Glo MT Cell Viability Assay in HEK293 cells - 16 hour (AID 1224872); note: top concentration of the series differs between compounds; nearly all actives have a fitted effect of over 50% in size
Conditions: RealTime-Glo luminescence; series mostly up to 76.8 µM; activity change, negative = cytotoxicity: at the top concentration
How it was run: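 Tox21 10K qHTS, HEK293, 600 cells/well, RealTime-Glo reagent co-dispensed with cells; 5 h preincubation, compound by pintool, 37 C, luminescence at 0–40 h.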
% is set by controls: 0 for no effect and ±100 for the full control effect.

Row | SMILES | activity change, negative = cytotoxicity
1 | NC(=O)c1cn(Cc2c(F)cccc2F)nn1 | 0.256% [at 35.3 µM] (inactive)
2 | Cc1[nH]c(=O)c(C#N)cc1-c1ccc2nccn2c1 | 3.14% [at 35.3 µM] (inactive)
3 | FC1(F)C(F)(F)C(F)(F)C2(F)C(F)(F)C(F)(F)C(F)(F)C(F)(F)C2(F)C1(F)F (configuration not stated) | 4.78% [at 35.3 µM] (inactive)
4 | C=C1CC[C@H]2C[C@@H]1C2(C)C | 3.32% (inactive)
5 | CN1C(=O)N(C)C(O)C1O (configuration not stated) | -2.42% (inactive)
6 | CCN(CC)CCOCCOC(=O)C1(c2ccccc2)CCCC1 | -2.27% [at 35.3 µM] (inactive)
7 | CCC(C)C1CCCCC1=O (configuration not stated) | 7.7% (inactive)
8 | C=C[Si](OC(=C)C)(OC(=C)C)OC(=C)C | 24.4% (inactive)
9 | CC(C)NC(=O)NC(C)C | 7.6% (inactive)

Experiment: qHTS RealTime-Glo MT Cell Viability Assay in HepG2 cells - 8 hour (AID 1224873); note: nearly all actives have a fitted effect of over 55% in size
Conditions: RealTime-Glo luminescence; series mostly up to 76.8 µM; viability change, negative = cytotoxic: at the top concentration
How it was run: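 Real-time viability: cells seeded at 600 per well together with NanoLuc and cell-permeant prosubstrate, compounds added after 5 h incubation. Luminescence tracked at 0, 8, 16, 24, 32 and 40 h of exposure.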

Row | SMILES | viability change, negative = cytotoxic
10 | CCS(=O)(=O)c1ccc(OC)c(C(=O)OC)c1 | 2.23% [at 35.3 µM] (inactive)
11 | Brc1c(NC2=NCCN2)ccc2nccnc12 | -2.24% [at 35.3 µM] (inactive)
12 | COC(=O)CC(C)=O | 0.638% (inactive)
13 | NC(=O)c1ccc(N)cc1 | 3.72% (inactive)
14 | Cc1cnc(NS(=O)(=O)c2ccc(N)cc2)nc1 | 0.619% [at 35.3 µM] (inactive)
15 | COc1nc(N)nc2c1ncn2[C@@H]1O[C@H](CO)[C@@H](O)[C@@H]1O | 8.53% [at 35.3 µM] (inactive)
16 | CC(C)CNCC(C)C | -0.826% (inactive)
17 | O=C(c1ccccc1)C1CCCCC1 | -14.6% (inactive)
18 | CN1CCCC1 | 2.35% (inactive)
19 | CC(C)(O)C(=O)c1ccccc1 | 3.3% (inactive)
20 | COC(=O)c1ccc(C)cc1C1=NC(C)(C(C)C)C(=O)N1 (configuration not stated) | 3.84% (inactive)
21 | CCCCC(CC)COC(=O)c1ccccc1O (configuration not stated) | 1.4% [at 35.3 µM] (inactive)
22 | Nc1cc(=O)[nH]c(N)n1 | -0.776% [at 35.3 µM] (inactive)
23 | O=C(O)CCCc1ccccc1 | -0.596% [at 35.3 µM] (inactive)
24 | c1ccc([C@H]2CN3CCSC3=N2)cc1 | 2.97% [at 35.3 µM] (inactive)
25 | CCOC(=O)CCC(C)=O | 8.21% (inactive)
26 | COc1ccc2c(c1)CCCC2=O | 3.1% [at 35.3 µM] (inactive)

Row | SMILES | viability change, negative = cytotoxic
27 | C[C@H](NC(CCc1ccccc1)C(=O)O)C(=O)N1CCC[C@H]1C(=O)O (some centres not stated) | -0.0564% [at 35.3 µM] (inactive)
28 | CC(=O)OCC(=O)[C@@]1(O)CCC2C3CCC4=CC(=O)CC[C@]4(C)C3[C@@H](O)C[C@@]21C (some centres not stated) | 2.22% [at 35.3 µM] (inactive)
29 | C[C@](N)(Cc1ccc(O)cc1)C(=O)O | 1.11% [at 6.97 µM] (inactive)
30 | COC(=O)NN | -10.9% (inactive)
31 | CCCCCOC(=O)CCCCC | 4.71% (inactive)
32 | CCCCCCCCCCCCCC=O | 0.248% [at 6.97 µM] (inactive)
33 | CC(=O)N(CC(O)CO)c1c(I)c(C(=O)NCCO)c(I)c(C(=O)NCC(O)CO)c1I (configuration not stated) | 0.49% [at 35.3 µM] (inactive)
34 | CN1CC(=O)NC1=N | 1.35% [at 35.3 µM] (inactive)
35 | NC(=O)c1cn(Cc2c(F)cccc2F)nn1 | 0.717% [at 35.3 µM] (inactive)
36 | Cc1[nH]c(=O)c(C#N)cc1-c1ccc2nccn2c1 | 2.04% [at 35.3 µM] (inactive)
37 | FC1(F)C(F)(F)C(F)(F)C2(F)C(F)(F)C(F)(F)C(F)(F)C(F)(F)C2(F)C1(F)F (configuration not stated) | 4.6% [at 35.3 µM] (inactive)
38 | C=C1CC[C@H]2C[C@@H]1C2(C)C | 3.73% (inactive)
39 | CN1C(=O)N(C)C(O)C1O (configuration not stated) | -0.824% (inactive)
40 | CCN(CC)CCOCCOC(=O)C1(c2ccccc2)CCCC1 | -0.284% [at 35.3 µM] (inactive)
41 | CCC(C)C1CCCCC1=O (configuration not stated) | 0.202% (inactive)
42 | C=C[Si](OC(=C)C)(OC(=C)C)OC(=C)C | 1.36% (inactive)
43 | CC(C)NC(=O)NC(C)C | 0.172% (inactive)

Experiment: qHTS RealTime-Glo MT Cell Viability Assay in HEK293 cells - 40 hour (AID 1224874); note: nearly all actives have a fitted effect of over 50% in size
Conditions: RealTime-Glo luminescence; max response: active compounds read low
How it was run: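 HEK293 cells mixed with RealTime-Glo reagents (NanoLuc plus cell-permeant prosubstrate) at 600 cells/well, preincubated 5 h at 37 C/5% CO2, then given 23 nL compound in DMSO. Nonlytic luminescence from viable cells was read at 0, 8, 16, 24, 32 and 40 h.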

Row | SMILES | max response
44 | CCS(=O)(=O)c1ccc(OC)c(C(=O)OC)c1 | 5.71% (inactive)
45 | Brc1c(NC2=NCCN2)ccc2nccnc12 | -1.41% (inactive)
46 | COC(=O)CC(C)=O | 11.5% (inactive)
47 | NC(=O)c1ccc(N)cc1 | -2.31% (inactive)
48 | Cc1cnc(NS(=O)(=O)c2ccc(N)cc2)nc1 | 2.61% (inactive)
49 | COc1nc(N)nc2c1ncn2[C@@H]1O[C@H](CO)[C@@H](O)[C@@H]1O | 14.1% (inactive)
50 | CC(C)CNCC(C)C | 0.947% (inactive)
51 | O=C(c1ccccc1)C1CCCCC1 | -10.1% (inactive)
52 | CN1CCCC1 | 1.57% (inactive)
53 | CC(C)(O)C(=O)c1ccccc1 | 1.69% (inactive)
54 | COC(=O)c1ccc(C)cc1C1=NC(C)(C(C)C)C(=O)N1 (configuration not stated) | 5.2% (inactive)
55 | CCCCC(CC)COC(=O)c1ccccc1O (configuration not stated) | 0.0024% (inactive)
56 | Nc1cc(=O)[nH]c(N)n1 | 0.787% (inactive)
57 | O=C(O)CCCc1ccccc1 | 0.564% (inactive)
58 | c1ccc([C@H]2CN3CCSC3=N2)cc1 | 3.46% (inactive)
59 | CCOC(=O)CCC(C)=O | -9.25% (inactive)
60 | COc1ccc2c(c1)CCCC2=O | 0.353% (inactive)

Row | SMILES | max response
61 | C[C@H](NC(CCc1ccccc1)C(=O)O)C(=O)N1CCC[C@H]1C(=O)O (some centres not stated) | -70.9% (inactive)
62 | CC(=O)OCC(=O)[C@@]1(O)CCC2C3CCC4=CC(=O)CC[C@]4(C)C3[C@@H](O)C[C@@]21C (some centres not stated) | -13.4% (inactive)
63 | C[C@](N)(Cc1ccc(O)cc1)C(=O)O | 0.763% (inactive)
64 | COC(=O)NN | 1.74% (inactive)
65 | CCCCCOC(=O)CCCCC | 7.06% (inactive)
66 | CCCCCCCCCCCCCC=O | 5.19% (inactive)
67 | CC(=O)N(CC(O)CO)c1c(I)c(C(=O)NCCO)c(I)c(C(=O)NCC(O)CO)c1I (configuration not stated) | 9.14% (inactive)
68 | CN1CC(=O)NC1=N | 9.12% (inactive)
69 | NC(=O)c1cn(Cc2c(F)cccc2F)nn1 | 4.6% (inactive)
70 | Cc1[nH]c(=O)c(C#N)cc1-c1ccc2nccn2c1 | 5.99% (inactive)
71 | FC1(F)C(F)(F)C(F)(F)C2(F)C(F)(F)C(F)(F)C(F)(F)C(F)(F)C2(F)C1(F)F (configuration not stated) | 1.37% (inactive)
72 | C=C1CC[C@H]2C[C@@H]1C2(C)C | 5.42% (inactive)
73 | CN1C(=O)N(C)C(O)C1O (configuration not stated) | 1.97% (inactive)
74 | CCN(CC)CCOCCOC(=O)C1(c2ccccc2)CCCC1 | -9.14% (inactive)
75 | CCC(C)C1CCCCC1=O (configuration not stated) | 7.3% (inactive)
76 | C=C[Si](OC(=C)C)(OC(=C)C)OC(=C)C | 13.4% (inactive)
77 | CC(C)NC(=O)NC(C)C | 4.41% (inactive)
